Test results reported in PubChem BioAssay AID1117358 (Southern Research Institute, 2015).
Screen size: about 2,300 compounds; about 160 (7%) were called active. How the calls were made is not given here. Only a sample is shown. Results with a measured potency or affinity are listed apart.

Experiment: viability loss in Vero cells – cytotoxicity control for Vif-APOBEC3G degradation inhibitor project, dose response (AID 1117358)
Conditions: CellTiter-Glo ATP luminescence, 72 h; series mostly up to 40 µM

Compound | outcome
O=C(O)CCC(=O)NNC(=O)CCC(=O)NCc1ccccc1 | inactive
Cc1cc(F)ccc1S(=O)(=O)Nc1ccccc1C(=O)Nc1ccc2[nH]c(=O)[nH]c2c1 | inactive
COC(=O)c1ccccc1NC(=O)C1CCCC1 | inactive
COc1ccc(NC(=O)/C(C#N)=C\c2cc(C)n(-c3ccc(Oc4ccc([N+](=O)[O-])cn4)cc3)c2C)cc1 | inactive
Cc1ccc(Cc2cnc(NC(=O)/C(C#N)=C/c3ccc(-c4ccc([N+](=O)[O-])cc4)o3)s2)cc1 | inactive
O=C(NCc1ccc(F)cc1)c1c(O)c2cccc3c2n(c1=O)CCC3 | inactive
CCSC1=C(C#N)C(c2cccs2)C(C(=O)OC)=C(C)N1 (stereo not given) | inactive
CCOC(=O)c1c(O)c2ccccc2n(-c2ccccc2)c1=O | inactive
CCn1c(=O)c(C(=O)NCc2ccccn2)c(O)c2ccccc21 | inactive
Cc1ccc2cc3c(NC(=O)c4cccnc4)nn(C)c3nc2c1 | inactive
CN(C)C(CNC(=O)c1cccnc1Sc1ccccc1)c1ccco1 (stereo not given) | inactive
O=C(c1cnn2c(C(F)F)cc(C3CC3)nc12)N1CCc2ccccc2C1 | inactive
O=C(NC1CCCC1)c1ccc(CNc2c(N3CCOCC3)c(=O)c2=O)cc1 | inactive
CN(C)[C@H]1N(C(=O)c2ccc(Br)cc2)N=C2c3ccccc3S(=O)(=O)N21 | inactive
Cc1cc(C(=O)CN2C(=O)c3ccccc3S2(=O)=O)c(C)n1CC1CCCO1 (stereo not given) | inactive
Cc1c(NS(=O)(=O)c2cccc(C(=O)NCc3ccncc3)c2)c(=O)n(-c2ccccc2)n1C | inactive
O=C(CCCc1ccccc1)N1CCN(c2ccc([N+](=O)[O-])cc2)CC1 | inactive
Cc1ccc(-c2nc3s/c(=C\c4ccco4)c(=O)n3n2)cc1 | inactive
O=C(NCC1CCCO1)c1cc(-c2ccco2)nc2ccccc12 (stereo not given) | inactive
CCCC(=O)Nc1cccc(-c2nc3ccccc3o2)c1 | inactive
CCn1c(SCC(=O)n2nc(C)cc2C)nnc1-c1ccc2c(c1)OCO2 | inactive
Cc1c(/C=N\NC(=O)c2csc3ccccc23)cnn1C | inactive
CN(CCOCCOc1ccc2ccccc2c1)Cc1ccccc1 | inactive
Cc1cc(NC(=O)c2cncc(Br)c2)no1 | inactive
O=C(O)c1cc(-c2ccc(N3CCOCC3)cc2)nn1-c1ccc(F)cc1F | inactive
CC(=O)C1=C(O)C(=O)N(Cc2ccco2)C1c1ccc(F)cc1 (stereo not given) | inactive
COc1ccc(N2C(=O)C3CCCN3C2c2ccc(C)cc2)cc1 (stereo not given) | inactive
Cc1[nH]c2ccccc2c1C(=O)Cn1c(=O)oc2ccccc21 | inactive

Compound | outcome
Cc1[nH]c2ccccc2c1C(=O)CN1CCC(C(N)=O)(N2CCCCC2)CC1 | inactive
Cc1nn(Cc2ccc(Cl)cc2)c(C)c1NC(=O)c1cc(-c2ccc3c(c2)OCO3)on1 | inactive
Cc1nn(Cc2ccccc2)c(C)c1NC(=O)Cn1nc([N+](=O)[O-])c(Cl)c1C | inactive
CC1(C)Oc2ccc(C(=O)NC3CCCC3)cc2N(CC(=O)NC2CCCC2)C1=O | inactive
CCOc1ccc(N(CC(=O)NC(C)(C)C)S(=O)(=O)c2c(C)noc2C)cc1 | inactive
Cn1nnnc1SCC(=O)NCc1ccco1 | inactive
CN(C)S(=O)(=O)N1CCC(CCCC2CCN(S(=O)(=O)N(C)C)CC2)CC1 | inactive
Cc1ccc(NC(=O)COc2ccccc2C(=O)Nc2ccccc2)cc1Cl | inactive
O=C(C/C=N/OCc1c(Cl)cccc1Cl)c1ccc(Cl)cc1 | inactive
Cc1cc(C)cc(NCc2cc3c(cc2[N+](=O)[O-])OCO3)c1 | inactive
O=C(Oc1ccccc1)c1cccc2cccnc12 | inactive
CC(C)c1ccc(NC(=O)C(c2ccccc2)N2CCC3(CC2)OCCO3)cc1 (stereo not given) | inactive
Oc1cccc(/C=N/c2c(-c3ccco3)nc3ccccn23)c1 | inactive
CCC(c1nnnn1C(C)(C)CC)N(CCCO)Cc1cc2cc(C)cc(C)c2[nH]c1=O (stereo not given) | inactive
Cc1cccc(-n2c(Cc3cc(=O)[nH]c(=O)[nH]3)nnc2SCC(=O)NCC2CCCO2)c1 (stereo not given) | inactive
CC(NC(=O)c1cccs1)C(c1cccs1)N1CCN(Cc2ccccc2)CC1 (stereo not given) | inactive
CCOC(=O)c1c(NC(=O)c2cc(CC(C)C)on2)sc(C(C)=O)c1C | inactive
N#CC1=C(Nc2ccccc2)SC=C(c2ccc(Br)cc2)N=C1N1CCOCC1 | inactive
Cc1nc2ccc(S(=O)(=O)N(C)CC(=O)N3CCc4ccccc43)cc2s1 | inactive
COc1cccc(-c2nnc(SCC(=O)N3CCOCC3)o2)c1 | inactive
CCOc1ccc(Cl)cc1S(=O)(=O)N1CCN(c2ccc(F)cc2)CC1 | inactive
CCOc1ccc(C2=[N+]([O-])C(C)(C)N(O)C2(C)C)cc1 | inactive
CC1=CC(C)(C)Nc2ccc(OC(=O)CN3C(=O)c4cccc5cccc(c45)C3=O)cc21 | inactive
O=C(Oc1cccnc1)c1ccc(Cl)cc1 | inactive
Cc1ccc(-c2ccc(CCC(=O)O)n2NC(N)=S)cc1 | inactive
Cc1cc(-c2[nH]nc3c2C(c2cccc(O)c2)C(C#N)=C(N)O3)c(C)s1 (stereo not given) | inactive
CCC(C)C(NC(=O)[C@@H](NC(=O)c1ccccc1F)C(C)C)C(=O)OC (stereo not given in full) | inactive
